Source: PubChem BioAssay (EPA / NIEHS)
Results filed as inconclusive are left out. The source made the active and inactive calls. How the source made its calls, unless noted: active means hit-call score of the fitted dose curve at least 0.9, where 1 is the maximum; inactive means score below 0.9.

Tests used:
[1] = target: human Vitamin D Receptor (VDR), VDR (gene 7421) (UniProt P11473); test: ATG_VDR_TRANS: Attagene TRANS-FACTORIAL HepG2 Assay for human Vitamin D Receptor (VDR) (AID 2283022; active means hit-call score of the fitted dose curve at least 0.9, where 1 is the maximum)
Sequence of human Vitamin D Receptor (VDR), VDR (gene 7421) (P11473 whole entry, looked up, the tested form may be a part): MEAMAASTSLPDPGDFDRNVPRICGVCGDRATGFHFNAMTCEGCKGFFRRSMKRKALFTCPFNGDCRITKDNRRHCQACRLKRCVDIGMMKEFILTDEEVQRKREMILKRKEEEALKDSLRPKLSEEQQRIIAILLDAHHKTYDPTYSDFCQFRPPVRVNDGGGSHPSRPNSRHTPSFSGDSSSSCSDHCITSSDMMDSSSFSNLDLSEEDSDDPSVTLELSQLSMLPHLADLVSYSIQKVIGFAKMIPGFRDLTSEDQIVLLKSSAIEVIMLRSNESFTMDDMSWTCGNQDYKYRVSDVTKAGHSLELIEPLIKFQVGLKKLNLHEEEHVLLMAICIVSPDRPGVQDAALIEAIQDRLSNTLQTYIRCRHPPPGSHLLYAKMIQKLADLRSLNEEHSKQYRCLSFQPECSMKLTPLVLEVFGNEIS
How it was run: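 Steps: transfect HepG2 with GAL4-UAS-driven reporter constructs; dose compounds 24 h; isolate RNA, reverse-transcribe, PCR-amplify with 6-FAM-labelled primer extension and HpaI digestion; quantify fragments by capillary electrophoresis relative to DMSO.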

[2] = BSK_3C_SRB: Viability Assessment in the BioMAP Diversity Plus: 3C Assay (AID 2283023); settings: primary human endothelial cells (HUVEC);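 further: cells read 24 h after compound dosing; fitted both ways against DMSO so a hit may be signal rise or drop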
How it was run: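 Absorbance at 560 nm of sulforhodamine B-stained (0.1%) total protein served as a cytotoxicity readout in human umbilical vein endothelial cells, 24 h after chemical treatment. Signal was fitted bidirectionally relative to DMSO.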

[3] = read-out: Matrix Metallopeptidase 1 (MMP1), MMP1 (gene 4312); test: BSK_BE3C_MMP1: BioMAP Diversity Plus: BE3C Assay for Matrix Metallopeptidase 1 (MMP1) Biomarker Activity (AID 2283024); settings: primary human bronchial epithelial cells; actives raise or lower the signal
How it was run: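 In this multiplexed primary-cell system, human bronchial epithelium received chemicals for 24 h before an ELISA for MMP1. Values reflect bidirectional fits normalised to the DMSO baseline.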

[4] = BSK_3C_Vis: BioMAP Diversity Plus: 3C Assay for Morphology Visualization (AID 2283025); settings: primary human endothelial cells (HUVEC);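 further: light microscopy image of cell morphology used as background control; fitted both ways so gain or loss versus DMSO counts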
How it was run: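 Light-microscopy morphology readout, 24 h exposure, human primary umbilical vein endothelium; analysed relative to DMSO with bidirectional fitting.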

[5] = read-out: Pselectin, SELP (gene 6403); test: BSK_4H_Pselectin: BioMAP Diversity Plus: 4H Assay for Pselectin Biomarker Activity (AID 2283026); settings: primary human endothelial cells (HUVEC); actives raise or lower the signal
How it was run: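 Bidirectional fits against DMSO gave the endpoint. Cells: primary human umbilical vein endothelium, chemical-treated for 24 h before ELISA detection of P-selectin.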

[6] = BSK_4H_SRB: Viability Assessment in the BioMAP Diversity Plus: 4H Assay (AID 2283027); settings: primary human endothelial cells (HUVEC);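 further: cells exposed to compound for 24 h before staining; curves fitted both ways versus DMSO so AC50 may be loss or gain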
How it was run: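 Cytotoxicity readout: sulforhodamine B (0.1%) staining of total protein after 10% TCA fixation, measured at 560 nm in human umbilical vein endothelium at 24 h. DMSO set the baseline; fitting was bidirectional.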

[7] = read-out: Urokinase-type plasminogen activator receptor (uPAR), PLAUR (gene 5329); test: BSK_4H_uPAR: BioMAP Diversity Plus: 4H Assay for Urokinase-type plasminogen activator receptor (uPAR) Biomarker Activity (AID 2283030); settings: primary human endothelial cells (HUVEC); actives raise or lower the signal
How it was run: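 Cell-surface uPAR ELISA signal, measured 24 h after dosing human umbilical vein endothelial cells, was analyzed with bidirectional fitting relative to DMSO. Parallel SRB staining of total protein tracked overt cytotoxicity.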

[8] = read-out: Vascular endothelial growth factor receptor 2 (Homo sapiens) (UniProt P35968); test: BSK_4H_VEGFRII: BioMAP Diversity Plus: 4H Assay for Vascular endothelial growth factor receptor 2 (VEGFR2) Biomarker Activity (AID 2283031); settings: primary human endothelial cells (HUVEC); actives raise or lower the signal
How it was run: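 ELISA read-out of VEGFRII in primary human umbilical vein endothelium, taken 24 h after chemical treatment. Responses are expressed relative to DMSO, with bidirectional fitting.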

[9] = read-out: Human Leukocyte Antigen - DR isotype (HLADR), HLA-DRA (gene 3122); test: BSK_BE3C_HLADR: BioMAP Diversity Plus: BE3C Assay for Human Leukocyte Antigen - DR isotype (HLADR) Biomarker Activity (AID 2283032); settings: primary human bronchial epithelial cells; actives raise or lower the signal
How it was run: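 BioMAP BE3C format: human bronchial epithelium, 24 h compound treatment, ELISA detection of HLA-DR, with bidirectional analysis relative to DMSO.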

[10] = read-out: Vascular cell adhesion molecule 1 (VCAM1), VCAM1 (gene 7412); test: BSK_4H_VCAM1: BioMAP Diversity Plus: 4H Assay for Vascular cell adhesion molecule 1 (VCAM1) Biomarker Activity (AID 2283033); settings: primary human endothelial cells (HUVEC); actives raise or lower the signal
How it was run: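 In this human endothelial (HUVEC) system, biomarker ELISA was run 24 h after compound addition, and total protein in parallel wells was assessed by SRB at 560 nm; DMSO served as negative control.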

[11] = read-out: Interferon-gamma inducible Protein 10 (IP10), CXCL10 (gene 3627); test: BSK_BE3C_IP10: BioMAP Diversity Plus: BE3C Assay for Interferon-gamma inducible Protein 10 (IP10) Biomarker Activity (AID 2283034); settings: primary human bronchial epithelial cells; actives raise or lower the signal
How it was run: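 BE3C cells (human bronchial epithelial, primary); 24 h exposure; ELISA for IP-10; DMSO-referenced bidirectional fit.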

[12] = read-out: Monokine induced gamma interferon (MIG), CXCL9 (gene 4283); test: BSK_BE3C_MIG: BioMAP Diversity Plus: BE3C Assay for Monokine induced gamma interferon (MIG) Biomarker Activity (AID 2283035); settings: primary human bronchial epithelial cells; actives raise or lower the signal;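 further: MIG protein measured by ELISA in BE3C cultures after 24 h of dosing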
How it was run: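 hu bronchial epithelial 1° cells, 24 h cpd; MIG by ELISA; bidirectional fit, DMSO = baseline.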

[13] = read-out: Transforming growth factor beta 1 (TGFb1), TGFB1 (gene 7040); test: BSK_BE3C_TGFb1: BioMAP Diversity Plus: BE3C Assay for Transforming growth factor beta 1 (TGFb1) Biomarker Activity (AID 2283036); settings: primary human bronchial epithelial cells; actives raise or lower the signal
How it was run: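 TGF-b1 measured via ELISA, 24 h after chemical dosing of human bronchial epithelial cells (BE3C). Overt cytotoxicity assessed in parallel by SRB (0.1%, TCA-fixed, 560 nm); analysis bidirectional relative to DMSO.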

[14] = read-out: Plasminogen activator inhibitor-1 (PAI1), SERPINE1 (gene 5054); test: BSK_BE3C_PAI1: BioMAP Diversity Plus: BE3C Assay for Plasminogen activator inhibitor-1 (PAI1) Biomarker Activity (AID 2283037); settings: primary human bronchial epithelial cells; actives raise or lower the signal
How it was run: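 In this multiplexed primary-cell system, bronchial epithelial cells receive test chemical and are sampled at 24 h. PAI-1 is read by ELISA, with DMSO serving as negative control for bidirectional fitting.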

[15] = read-out: urokinase plasminogen activator (uPA), PLAU (gene 5328); test: BSK_BE3C_uPA: BioMAP Diversity Plus: BE3C Assay for urokinase plasminogen activator (uPA) Biomarker Activity (AID 2283038); settings: primary human bronchial epithelial cells; actives raise or lower the signal
How it was run: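 Bronchial epithelial cells (human, primary); chemical 24 h; uPA by ELISA; bidirectional fit vs DMSO. SRB (0.1%, after 10% TCA fixation, 560 nm) in parallel cultures for cytotoxicity.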

[16] = read-out: Urokinase-type plasminogen activator receptor (uPAR), PLAUR (gene 5329); test: BSK_BE3C_uPAR: BioMAP Diversity Plus: BE3C Assay for Urokinase-type plasminogen activator receptor (uPAR) Biomarker Activity (AID 2283039); settings: primary human bronchial epithelial cells; actives raise or lower the signal
How it was run: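 Chemically treated human bronchial epithelial cells (lung primary) are assayed for uPAR by ELISA after 24 h, with data fitted in both directions using DMSO as negative control.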

[17] = read-out: Interleukin-6 (IL6), IL6 (gene 3569); test: BSK_CASM3C_IL6: BioMAP Diversity Plus: CASM3C Assay for Interleukin-6 (IL6) Biomarker Activity for (AID 2283040); settings: primary human coronary artery smooth muscle cells; actives raise or lower the signal

CC(C)(CO)[C@@H](O)C(=O)NCCC(=O)O
outcome [1]: inactive

CCCCCCCCCCCCCCN(CCO)CCO
outcome [1]: inactive

CCc1cc(C(C)(C)C)c(O)c(C(C)(C)C)c1
outcome [1]: inactive

OCC(O)c1ccccc1 (stereo unspecified)
outcome [1]: inactive

CCN(CCN)c1cccc(C)c1
outcome [1]: inactive

Cc1ccc(C)o1
outcome [1]: inactive

CCOC(=O)CC(C)O (stereo unspecified)
outcome [1]: inactive

CCC1(C)NC(=O)NC1=O (stereo unspecified)
outcome [1]: inactive

Cc1c(C2(c3cc(Br)c(O)c(Br)c3C)OS(=O)(=O)c3ccccc32)cc(Br)c(O)c1Br
outcome [1]: inactive

O=C(O)CCCCCCCCC(=O)O
outcome [1]: inactive

c1ccc(CCc2ccccc2)cc1
AC50 [2]: 30.5 µM (active) | AC50 [3]: 20 µM (active) | AC50 [4]: 8.8 µM (active) | AC50 [5]: 35.7 µM (active) | AC50 [6]: 31 µM (active) | AC50 [7]: 32.2 µM (active) | outcome [8]: inactive | AC50 [9]: 30.3 µM (active) | AC50 [10]: 35.9 µM (active) | AC50 [11]: 29.7 µM (active) | outcome [12]: inactive | AC50 [13]: 27.8 µM (active) | AC50 [14]: 29.3 µM (active) | AC50 [15]: 28.9 µM (active) | AC50 [16]: 20 µM (active) | AC50 [17]: 26.8 µM (active)
